Holding throughout (settings): mRNA level, 48 h; actives raise or lower the signal
Read-out in one test: HGF (gene 3082)
The experiment in a line: LTEA_HepaRG_HGF: Life Technologies and Expression Analysis (LTEA) Assay for Hepatocyte Growth Facto (HGF) using HepaRG (AID 2283505). In outline: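 Read-out is HGF transcript level by qRT-PCR, normalized to three housekeeping genes, fitted bidirectionally against 0.5% DMSO vehicle. Human HepaRG cells received test chemicals for 48 h at up to 100 uM.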

Read-out in test [1]: Insulin Like Growth Factor 1 (IGF1), IGF1 (gene 3479)
The experiment in a line: LTEA_HepaRG_IGF1: Life Technologies and Expression Analysis (LTEA) Assay for Insulin Like Growth Factor 1 (IGF1) using HepaRG (AID 2283506). In short, it runs like this: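 Cells are thawed, plated and cultured 48 h, then exposed in duplicate to chemical (highest 100 uM, half-log steps, 0.5% DMSO) for another 48 h. Total RNA is analysed by Fluidigm qRT-PCR for IGF1 expression relative to vehicle.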

Read-out in test [2]: Intercellular Adhesion Molecule 1 (ICAM1), ICAM1 (gene 3383)
Kind of test: LTEA_HepaRG_ICAM1: Life Technologies and Expression Analysis (LTEA) Assay for Intercellular Adhesion Molecule 1 (ICAM1) using HepaRG (AID 2283507). In short, it runs like this:
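Readout is qRT-PCR mRNA level, normalized to three housekeeping genes and fitted bidirectionally against 0.5% DMSO vehicle. Human HepaRG cultures received compound for 48 h, top concentration 100 uM with half-log dilutions.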

Read-out in test [3]: Interleukin 6 (IL6), IL6 (gene 3569)
The experiment in a line: LTEA_HepaRG_IL6: Life Technologies and Expression Analysis (LTEA) Assay for Interleukin 6 (IL6) using HepaRG (AID 2283509). In outline:
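Changes in IL6 mRNA, up or down relative to 0.5% DMSO controls, were derived from concentration-response curves in human HepaRG cells treated for 48 h at up to 100 uM, with ACTB, GAPDH and POLR2A as normalizers.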

Read-out in test [4]: Interleukin 6 Receptor (IL6R), IL6R (gene 3570)
Kind of test: LTEA_HepaRG_IL6R: Life Technologies and Expression Analysis (LTEA) Assay for Interleukin 6 Receptor (IL6R) using HepaRG (AID 2283510).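 On AC50: TaqMan qRT-PCR signal normalized to ACTB GAPDH and POLR2A housekeeping genes.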 In outline: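 Cells were thawed, plated and cultured 48 h, then medium was changed to serum-free induction medium. Chemicals were added in duplicate (100 uM top, half-log steps, 0.5% DMSO) for 48 h. Lysates were analyzed by qRT-PCR for IL6R expression.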

Read-out in test [5]: Keratin 19 (KRT19), KRT19 (gene 3880)
The experiment in a line: LTEA_HepaRG_KRT19: Life Technologies and Expression Analysis (LTEA) Assay for Keratin 19 (KRT19) using HepaRG (AID 2283512). In short, it runs like this: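 KRT19 transcript levels, measured by Fluidigm qRT-PCR against three housekeeping genes, are fitted for gain or loss of signal relative to DMSO. Human HepaRG cells receive test chemicals (top 100 uM, half-log steps, 0.5% DMSO) for 48 hours.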

Read-out in test [6]: JUN Transcription Factor, JUN (gene 3725)
Kind of test: LTEA_HepaRG_JUN: Life Technologies and Expression Analysis (LTEA) Assay for JUN Transcription Factor using HepaRG (AID 2283513). In short, it runs like this:
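Read-out is JUN transcript level by TaqMan qRT-PCR, normalized to ACTB, GAPDH and POLR2A, after 48 h chemical treatment of HepaRG cells. Concentration-response spanned eight half-log points up to 100 uM in 0.5% DMSO.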

Read-out in test [7]: Lipase C (LIPC), LIPC (gene 3990)
The experiment in a line: LTEA_HepaRG_LIPC: Life Technologies and Expression Analysis (LTEA) Assay for Lipase C (LIPC) using HepaRG (AID 2283514). In outline: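 In this multiplexed gene-expression screen, human HepaRG cultures received test chemicals for 48 h across eight concentrations with 100 uM highest, in duplicate. Values reflect LIPC mRNA induction or suppression versus DMSO vehicle, from normalized qRT-PCR.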

Read-out in test [8]: Lipoprotein lipase (LPL), LPL (gene 4023)
Kind of test: LTEA_HepaRG_LPL: Life Technologies and Expression Analysis (LTEA) Assay for Lipoprotein lipase (LPL) using HepaRG (AID 2283515). In short, it runs like this:
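Concentration-response testing used half-log steps from 100 uM in 0.5% DMSO on human HepaRG cells, 48 h, duplicate wells. Phenobarbital 1 mM served as induction control; LPL mRNA was normalized to ACTB, GAPDH, POLR2A.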

Read-out in test [9]: MicroRNA 122 (MIR122), gene 406906
The experiment in a line: LTEA_HepaRG_MIR122: Life Technologies and Expression Analysis (LTEA) Assay for MicroRNA 122 (MIR122) using HepaRG (AID 2283516). Further: the transcript read is the microRNA miR-122. In outline: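 Human liver HepaRG cultures receive test chemicals for 48 h at eight half-log concentrations from 100 uM. Expression is quantified by qRT-PCR with ACTB/GAPDH/POLR2A normalization and fitted bidirectionally against 0.5% DMSO.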

Read-out in test [10]: matrix metalloproteinase-10 (MMP10), MMP10 (gene 4319)
The experiment in a line: LTEA_HepaRG_MMP10: Life Technologies and Expression Analysis (LTEA) Assay for matrix metalloproteinase-10 (MMP10) using HepaRG (AID 2283517). In short, it runs like this: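 In differentiated HepaRG cultures kept in 0.5% DMSO, test chemicals act for 48 h over an eight-point range with a top dose of 100 uM. Expression is then quantified by TaqMan RT-PCR against ACTB, GAPDH and POLR2A.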

Read-out in the next test: MYC, MYC (gene 4609)
Kind of test: LTEA_HepaRG_MYC: Life Technologies and Expression Analysis (LTEA) Assay for MYC using HepaRG (AID 2283518). In outline:
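HepaRG, ~100,000 cells/well, collagen I; 48 h plating; serum-free induction medium; 48 h dosing, duplicate, 100 uM top, half-log, 0.5% DMSO; total RNA → qRT-PCR MYC; gain/loss fit vs DMSO.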

Read-out in test [11]: matrix metalloproteinase-3 (MMP3), MMP3 (gene 4314)
The experiment in a line: LTEA_HepaRG_MMP3: Life Technologies and Expression Analysis (LTEA) Assay for matrix metalloproteinase-3 (MMP3) using HepaRG (AID 2283519). In short, it runs like this: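 Human liver HepaRG cultures received chemicals (top concentration 100 uM, 0.5% DMSO) for 48 h in duplicate. MMP3 mRNA induction or loss was then assessed via TaqMan qRT-PCR with housekeeping-gene normalisation.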

Read-out in test [12]: Paternally Expressed 10 (PEG10), PEG10 (gene 23089)
Kind of test: LTEA_HepaRG_PEG10: Life Technologies and Expression Analysis (LTEA) Assay for Paternally Expressed 10 (PEG10) using HepaRG (AID 2283520).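 On AC50: PEG10 transcript by qRT-PCR normalised to ACTB GAPDH and POLR2A.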 In outline: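 Human HepaRG cultures are dosed for 48 h across an eight-point half-log series starting at 100 uM, with 0.5% DMSO as vehicle and baseline. Gain or loss of PEG10 transcript is measured by qRT-PCR and fitted in both directions.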

Read-out in test [13]: Nuclear factor NF-kappa-B p105 subunit (Homo sapiens) (UniProt P19838)
The experiment in a line: LTEA_HepaRG_NFKB1: Life Technologies and Expression Analysis (LTEA) Assay for Nuclear Factor Kappa B Subunit 1 (NFKB1) using HepaRG (AID 2283521).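 Further: TaqMan qRT-PCR transcript normalised to ACTB GAPDH and POLR2A housekeeping genes.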 In short, it runs like this:
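Differentiated human HepaRG cells were exposed for 48 h in serum-free induction medium to eight concentrations (top 100 uM, half-log steps, 0.5% DMSO), in duplicate. NFKB1 mRNA was measured by TaqMan qRT-PCR, normalized to ACTB/GAPDH/POLR2A, and fitted bidirectionally against DMSO.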

Read-out in test [14]: Protein phosphatase 2A (PPP2R4), PTPA (gene 5524)
The experiment in a line: LTEA_HepaRG_PPP2R4: Life Technologies and Expression Analysis (LTEA) Assay for Protein phosphatase 2A (PPP2R4) using HepaRG (AID 2283522). In short, it runs like this:
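Cells were plated, cultured 48 h, switched to serum-free induction medium, then dosed for 48 h (8 points, max 100 uM, 0.5% DMSO). RNA was isolated and PPP2R4 expression measured by TaqMan qRT-PCR.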

Read-out in test [15]: Phosphatase and tensin (PTEN), PTEN (gene 5728)
Kind of test: LTEA_HepaRG_PTEN: Life Technologies and Expression Analysis (LTEA) Assay for Phosphatase and tensin (PTEN) using HepaRG (AID 2283523). In outline: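 Expression of PTEN is quantified in the human liver line HepaRG following two days of dosing (top concentration 100 uM, half-log dilutions, 0.5% DMSO). Values derive from bidirectional curve fitting relative to DMSO controls.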

Read-out in test [16]: solute carrier (SLC22A1), SLC22A1 (gene 6580)
The experiment in a line: LTEA_HepaRG_SLC22A1: Life Technologies and Expression Analysis (LTEA) Assay for solute carrier (SLC22A1) using HepaRG (AID 2283524). In outline: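 Transcript induction or suppression of SLC22A1 in human HepaRG cultures is scored after 48 h chemical treatment, with DMSO (0.5%) as baseline for bidirectional fitting. Concentrations span eight half-log points topping at 100 uM.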

Read-out in test [17]: Potassium channel subfamily K member 1 (KCNK1), KCNK1 (gene 3775)
Kind of test: LTEA_HepaRG_KCNK1: Life Technologies and Expression Analysis (LTEA) Assay for Potassium channel subfamily K member 1 (KCNK1) using HepaRG (AID 2283511). In outline: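 Human HepaRG cultures receive test chemicals for 48 h in 0.5% DMSO, top concentration 100 uM with half-log dilutions. Induction or suppression of KCNK1 mRNA relative to DMSO is derived by bidirectional fitting of qRT-PCR data.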

Active and inactive are the calls of the source. How the source made its calls: active means hit-call score of the fitted dose curve at least 0.9, where 1 is the maximum; inactive means score below 0.9.

Chain of Nuclear factor NF-kappa-B p105 subunit (Homo sapiens) (P19838 whole entry, looked up): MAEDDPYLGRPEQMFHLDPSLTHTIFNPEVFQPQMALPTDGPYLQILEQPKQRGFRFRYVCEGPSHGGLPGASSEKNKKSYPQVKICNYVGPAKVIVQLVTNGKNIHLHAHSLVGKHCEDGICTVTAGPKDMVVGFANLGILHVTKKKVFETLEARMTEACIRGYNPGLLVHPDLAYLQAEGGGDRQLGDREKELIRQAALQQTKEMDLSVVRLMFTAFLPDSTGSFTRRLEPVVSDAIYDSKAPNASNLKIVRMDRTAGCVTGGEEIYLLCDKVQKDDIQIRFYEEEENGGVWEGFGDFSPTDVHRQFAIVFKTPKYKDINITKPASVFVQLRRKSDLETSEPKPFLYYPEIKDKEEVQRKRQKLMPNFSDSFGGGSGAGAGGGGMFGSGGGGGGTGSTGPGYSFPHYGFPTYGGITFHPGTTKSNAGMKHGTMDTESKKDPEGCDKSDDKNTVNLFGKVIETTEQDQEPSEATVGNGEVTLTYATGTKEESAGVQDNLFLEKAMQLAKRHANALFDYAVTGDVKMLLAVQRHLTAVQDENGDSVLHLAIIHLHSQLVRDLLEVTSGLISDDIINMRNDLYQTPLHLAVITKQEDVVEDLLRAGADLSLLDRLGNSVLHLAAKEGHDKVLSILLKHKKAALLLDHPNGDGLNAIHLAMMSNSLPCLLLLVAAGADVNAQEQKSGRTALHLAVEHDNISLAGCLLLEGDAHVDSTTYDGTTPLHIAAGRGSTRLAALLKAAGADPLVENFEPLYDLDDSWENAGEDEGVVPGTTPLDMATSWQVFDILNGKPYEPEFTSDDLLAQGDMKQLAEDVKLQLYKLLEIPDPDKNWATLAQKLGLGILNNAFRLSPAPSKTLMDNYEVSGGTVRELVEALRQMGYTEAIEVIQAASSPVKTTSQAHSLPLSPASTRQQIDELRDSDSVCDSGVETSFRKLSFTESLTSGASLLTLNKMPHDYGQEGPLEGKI

A word on the AC50: it is the concentration at which the activity in the assay is half-maximal. Regarding `CCOC(=O)C(O)(c1ccc(Cl)cc1)c1ccc(Cl)cc1`, the compound was called inactive (with HGF (gene 3082); in [1]; in [2]; in [3]; in test [4]; in [5]). Also, the outcome in [6] is “inactive”; in test [7], “inactive”; in [9], “inactive”; in test [10], “inactive”; with MYC, MYC (gene 4609) it was “inactive”; in test [11], “inactive”. For the same compound, the compound was called inactive in [12], in [13], in test [14], in test [15] and in test [16]. For the same compound, the AC50 in [8] was 9.14 µM (active).

`ClC1=C(Cl)[C@]2(Cl)[C@@H]3[C@@H](Cl)[C@H]4O[C@H]4[C@@H]3C1(Cl)C2(Cl)Cl`: the outcome (with HGF (gene 3082); in [2]; in test [3]; in [4]; in test [5]; in test [7]) was inactive. Besides, the outcome was “inactive” in test [8]; “inactive” in test [9]; “inactive” in test [10]; “inactive” in the test with MYC, MYC (gene 4609); “inactive” in [11]; “inactive” in test [12]. Further, the outcome in test [13], in test [14] and in test [15] was inactive. The half-maximal activity concentration (AC50) in test [1] was 5.01 µM (active); in test [16], 50 µM (active).

Consider `Cc1ccc(O)c(C)c1`, for which the result (in the test with HGF (gene 3082); in test [1]; in test [2]; in [3]; in [4]; in test [5]) was inactive. For the same compound, the outcome in [7] was “inactive”; in [8], “inactive”; in test [9], “inactive”; in test [10] it was “inactive”; in the test with MYC, MYC (gene 4609), “inactive”; in [11], “inactive”. Moreover, the compound was classed as inactive in [12], in test [13], in test [14], in test [15] and in [16].

Regarding `COS(=O)(=O)OC`, the call (with HGF (gene 3082); in test [1]; in test [2]; in test [3]; in test [4]; in [5]) was inactive. For the same compound, the outcome in test [7] was “inactive”; in [8], “inactive”; in test [9], “inactive”; in test [10], “inactive”; in the test with MYC, MYC (gene 4609), “inactive”; in test [11], “inactive”. The result in [12], in test [13], in test [14], in test [15] and in test [16] was inactive.

In the case of `Oc1c(Cl)c(Cl)c(Cl)c(Cl)c1Cl`, the call (with HGF (gene 3082); in test [2]) was inactive. Moreover, the AC50 is 6.52 µM (active) in test [1]; 5.66 µM (active) in test [4]; 6.33 µM (active) in test [5]; 4.24 µM (active) in test [7]; 5.08 µM (active) in [8]; 3.65 µM (active) in test [9]. In addition, the concentration at half-maximal activity (AC50) in test [10] was 25.5 µM (active); in the test with MYC, MYC (gene 4609) it was 16.1 µM (active); in [11] it was 6.02 µM (active); in [12], 2.11 µM (active); in [14], 2.22 µM (active); in test [15], 6.88 µM (active). In addition, the AC50 in [16] was 3.31 µM (active).

As for `CCCCCCOC(=O)c1ccccc1C(=O)OCCCCCC`, the compound was called inactive (in the test with HGF (gene 3082); in [1]; in test [2]; in [3]; in test [4]; in test [5]). The outcome in test [6] was “inactive”; in test [7], “inactive”; in test [8] it was “inactive”; in [9], “inactive”; in test [10], “inactive”; with MYC, MYC (gene 4609), “inactive”. Besides, the call in [11], in [12], in [13], in test [14] and in test [15] was inactive. Besides, the AC50 in test [16] was 0.0876 µM (active).

As to `CC1=C2C[C@H]3[C@@H](CC=C4C[C@@H](O)CC[C@@]43C)[C@@H]2CC[C@]12O[C@@H]1C[C@H](C)CN[C@H]1[C@H]2C`, the outcome (in the test with HGF (gene 3082); in test [1]; in [2]; in test [3]; in test [4]; in test [17]) was inactive. Also, the outcome in [5] is “inactive”; in test [7], “inactive”; in test [8], “inactive”; in [9] it was “inactive”; in test [10] it was “inactive”; in the test with MYC, MYC (gene 4609), “inactive”. The result in [11], in test [12], in test [14], in test [15] and in test [16] was inactive.

The record behind these values is PubChem BioAssay (EPA / NIEHS).
